# Measured values from paper PMC7862700, “An all-to-all approach to the identification of sequence-specific readers for epigenetic DNA modifications on cytosine”.
# Legend:
# Assay in all cases: DAPPL (digital affinity profiling via proximity ligation, sequencing); 10 mM Tris-HCl pH 7.5, 50 mM NaCl, 1 mM DTT, 4% glycerol, room temperature, 30 min; GST-TFs on glutathione beads, 16-mer random dsDNA library, 0.1% formaldehyde crosslink after washing; high values mean tight binding
# FEV = molecular target: T1, FEV (Homo sapiens, UniProt Q99581 1-238); settings: protein: recombinant; tags: N-terminal GST; dsDNA, one strand shown
# T1 sequence: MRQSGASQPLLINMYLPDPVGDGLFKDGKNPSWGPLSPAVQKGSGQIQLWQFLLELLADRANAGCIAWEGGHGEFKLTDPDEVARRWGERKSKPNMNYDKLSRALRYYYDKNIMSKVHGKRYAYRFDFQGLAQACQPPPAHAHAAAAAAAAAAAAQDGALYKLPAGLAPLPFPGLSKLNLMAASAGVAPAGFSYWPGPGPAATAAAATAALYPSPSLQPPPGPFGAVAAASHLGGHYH
# In short: (§1)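 Pools of DNA-barcoded human transcription factors, expressed in yeast as GST fusions on glutathione beads and combined with a tag-only sample, were incubated with 200 nmole of a 16-mer random double-stranded DNA library. Incubation took 30 min at room temperature in Tris/NaCl/DTT/glycerol buffer and was followed by washing, 0.1% formaldehyde crosslinking, proximity ligation (BsaI/T4 ligase, 1 h, 37 °C), PCR amplification and sequencing on an Illumina NextSeq500. Binding signal is the ratio of a hexamer's read frequency for a factor to its frequency for the tag-only sample.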
# ETV5 = ETV5 (Homo sapiens, UniProt P41161 1-510); settings: protein: recombinant; tags: N-terminal GST; dsDNA, one strand shown
# In short: as §1
# HSF1 = HSF1 (Homo sapiens, UniProt Q00613 1-529); settings: protein: recombinant; tags: N-terminal GST; chain copies: 3; dsDNA, one strand shown
# In short: as §1
# SPIC = molecular target: T2, SPIC (Homo sapiens, UniProt Q8N5J4 1-248); settings: protein: recombinant; tags: N-terminal GST; dsDNA, one strand shown
# T2 sequence: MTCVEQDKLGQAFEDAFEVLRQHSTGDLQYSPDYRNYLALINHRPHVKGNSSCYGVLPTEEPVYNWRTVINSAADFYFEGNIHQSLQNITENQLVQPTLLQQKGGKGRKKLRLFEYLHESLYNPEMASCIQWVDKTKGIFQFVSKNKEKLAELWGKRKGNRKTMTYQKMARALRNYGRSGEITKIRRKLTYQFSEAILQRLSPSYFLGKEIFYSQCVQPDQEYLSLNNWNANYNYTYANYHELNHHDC
# In short: as §1
# ELF4 = ELF4 (Homo sapiens, UniProt Q99607 1-663); settings: protein: recombinant; tags: N-terminal GST; dsDNA, one strand shown
# In short: as §1
# ELK4 = molecular target: T3, ELK4 (Homo sapiens, UniProt P28324-2 1-405); settings: protein: recombinant; tags: N-terminal GST; dsDNA, one strand shown
# T3 sequence: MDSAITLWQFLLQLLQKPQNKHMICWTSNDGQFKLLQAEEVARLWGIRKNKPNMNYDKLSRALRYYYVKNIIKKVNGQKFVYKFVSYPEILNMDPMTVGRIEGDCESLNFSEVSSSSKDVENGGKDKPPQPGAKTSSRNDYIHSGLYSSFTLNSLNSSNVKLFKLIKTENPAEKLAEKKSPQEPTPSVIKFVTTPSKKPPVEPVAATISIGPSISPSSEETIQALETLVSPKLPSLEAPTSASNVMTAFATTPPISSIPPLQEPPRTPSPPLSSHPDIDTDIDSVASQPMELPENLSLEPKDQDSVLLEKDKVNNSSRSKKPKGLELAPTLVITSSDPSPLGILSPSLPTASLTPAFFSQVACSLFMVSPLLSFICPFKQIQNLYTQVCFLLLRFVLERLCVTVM
# In short: as §1
# ETV2 = molecular target: T4, ETV2 (Homo sapiens, UniProt O00321 1-342); settings: protein: recombinant; tags: N-terminal GST; dsDNA, one strand shown
# T4 sequence: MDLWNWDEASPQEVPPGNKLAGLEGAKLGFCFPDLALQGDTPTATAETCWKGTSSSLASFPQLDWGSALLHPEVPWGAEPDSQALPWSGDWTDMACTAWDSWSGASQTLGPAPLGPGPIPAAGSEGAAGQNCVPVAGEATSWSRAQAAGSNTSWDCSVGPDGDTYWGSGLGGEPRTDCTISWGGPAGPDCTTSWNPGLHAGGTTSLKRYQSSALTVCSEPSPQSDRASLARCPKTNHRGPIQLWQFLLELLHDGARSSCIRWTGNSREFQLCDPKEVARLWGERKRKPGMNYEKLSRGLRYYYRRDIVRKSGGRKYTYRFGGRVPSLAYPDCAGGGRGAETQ
# In short: as §1
# ELF3 = molecular target: T5, ELF3 (Homo sapiens, UniProt P78545 1-371); settings: protein: recombinant; tags: N-terminal GST; dsDNA, one strand shown
# T5 sequence: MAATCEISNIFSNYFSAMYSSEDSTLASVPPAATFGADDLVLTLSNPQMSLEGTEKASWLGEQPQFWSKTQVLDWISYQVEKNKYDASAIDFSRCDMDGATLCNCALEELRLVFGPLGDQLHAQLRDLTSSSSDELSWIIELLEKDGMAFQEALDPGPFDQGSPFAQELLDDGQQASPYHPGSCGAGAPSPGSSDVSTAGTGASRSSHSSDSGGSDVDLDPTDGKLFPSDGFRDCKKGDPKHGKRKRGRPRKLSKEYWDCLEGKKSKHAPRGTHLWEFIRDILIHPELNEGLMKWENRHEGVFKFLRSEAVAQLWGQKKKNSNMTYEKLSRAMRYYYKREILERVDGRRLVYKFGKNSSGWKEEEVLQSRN
# In short: as §1
# CRX = CRX (Homo sapiens, UniProt O43186 1-299); settings: protein: recombinant; tags: N-terminal GST; dsDNA, one strand shown
# In short: as §1
# ETV1 = ETV1 (Homo sapiens, UniProt P50549 1-477); settings: protein: recombinant; tags: N-terminal GST; dsDNA, one strand shown
# In short: as §1
# ERF = molecular target: T6, ERF (Homo sapiens, UniProt P50548 1-548); settings: protein: recombinant; tags: N-terminal GST; dsDNA, one strand shown
# T6 sequence: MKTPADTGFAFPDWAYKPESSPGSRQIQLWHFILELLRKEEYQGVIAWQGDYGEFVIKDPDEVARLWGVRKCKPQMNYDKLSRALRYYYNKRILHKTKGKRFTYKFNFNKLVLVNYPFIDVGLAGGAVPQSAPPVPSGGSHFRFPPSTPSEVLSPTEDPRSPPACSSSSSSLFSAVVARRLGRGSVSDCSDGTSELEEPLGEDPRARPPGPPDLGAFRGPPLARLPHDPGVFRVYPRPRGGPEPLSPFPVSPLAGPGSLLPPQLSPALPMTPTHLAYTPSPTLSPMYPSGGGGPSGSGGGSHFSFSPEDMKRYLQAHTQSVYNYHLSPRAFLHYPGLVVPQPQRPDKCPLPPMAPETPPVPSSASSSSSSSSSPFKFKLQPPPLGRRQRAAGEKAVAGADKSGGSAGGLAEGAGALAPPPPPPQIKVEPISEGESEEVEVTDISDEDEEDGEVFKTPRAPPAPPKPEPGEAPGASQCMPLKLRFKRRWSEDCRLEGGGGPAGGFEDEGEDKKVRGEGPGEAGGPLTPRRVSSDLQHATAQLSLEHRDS
# In short: as §1
# ETV3L = molecular target: T7, ETV3L (Homo sapiens, UniProt Q6ZN32 1-361); settings: protein: recombinant; tags: N-terminal GST; dsDNA, one strand shown
# T7 sequence: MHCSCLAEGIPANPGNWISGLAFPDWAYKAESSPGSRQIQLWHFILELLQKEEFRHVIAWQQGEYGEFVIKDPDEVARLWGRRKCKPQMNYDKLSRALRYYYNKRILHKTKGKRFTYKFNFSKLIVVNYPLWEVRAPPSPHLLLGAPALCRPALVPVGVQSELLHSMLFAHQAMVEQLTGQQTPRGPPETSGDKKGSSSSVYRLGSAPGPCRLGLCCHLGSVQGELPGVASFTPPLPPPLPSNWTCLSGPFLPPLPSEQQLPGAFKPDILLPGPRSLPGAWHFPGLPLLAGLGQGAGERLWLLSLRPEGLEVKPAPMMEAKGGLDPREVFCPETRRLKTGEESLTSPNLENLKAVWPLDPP
# In short: as §1
# ETS2 = molecular target: T8, ETS2 (Homo sapiens, UniProt P15036 1-469); settings: protein: recombinant; tags: N-terminal GST; dsDNA, one strand shown
# T8 sequence: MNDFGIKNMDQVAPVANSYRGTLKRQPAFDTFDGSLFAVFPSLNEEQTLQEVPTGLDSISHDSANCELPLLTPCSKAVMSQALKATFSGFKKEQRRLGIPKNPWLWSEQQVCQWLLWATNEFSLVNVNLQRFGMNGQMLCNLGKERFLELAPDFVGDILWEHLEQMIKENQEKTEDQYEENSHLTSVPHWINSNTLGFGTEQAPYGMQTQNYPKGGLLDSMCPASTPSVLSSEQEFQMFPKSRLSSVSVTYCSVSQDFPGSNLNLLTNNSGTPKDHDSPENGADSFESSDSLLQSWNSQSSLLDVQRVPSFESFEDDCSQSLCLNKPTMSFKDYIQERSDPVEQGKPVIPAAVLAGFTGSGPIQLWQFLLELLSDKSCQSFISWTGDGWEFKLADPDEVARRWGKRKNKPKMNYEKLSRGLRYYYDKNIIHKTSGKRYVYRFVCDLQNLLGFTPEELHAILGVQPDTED
# In short: as §1
# ETV7 = molecular target: T9, ETV7 (Homo sapiens, UniProt Q9Y603 1-341); settings: protein: recombinant; tags: N-terminal GST; dsDNA, one strand shown
# T9 sequence: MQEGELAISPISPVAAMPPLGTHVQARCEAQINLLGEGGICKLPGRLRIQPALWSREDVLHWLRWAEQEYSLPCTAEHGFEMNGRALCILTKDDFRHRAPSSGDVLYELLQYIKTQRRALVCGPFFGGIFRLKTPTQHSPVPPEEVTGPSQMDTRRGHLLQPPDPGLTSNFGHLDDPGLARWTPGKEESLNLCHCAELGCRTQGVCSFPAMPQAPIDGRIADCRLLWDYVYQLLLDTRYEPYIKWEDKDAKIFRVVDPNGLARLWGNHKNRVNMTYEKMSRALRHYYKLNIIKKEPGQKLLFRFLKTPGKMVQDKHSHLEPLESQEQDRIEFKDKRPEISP
# In short: as §1
# ELF5 = molecular target: T10, ELF5 (Homo sapiens, UniProt Q9UKW6-2 1-255); settings: protein: recombinant; tags: N-terminal GST; dsDNA, one strand shown
# T10 sequence: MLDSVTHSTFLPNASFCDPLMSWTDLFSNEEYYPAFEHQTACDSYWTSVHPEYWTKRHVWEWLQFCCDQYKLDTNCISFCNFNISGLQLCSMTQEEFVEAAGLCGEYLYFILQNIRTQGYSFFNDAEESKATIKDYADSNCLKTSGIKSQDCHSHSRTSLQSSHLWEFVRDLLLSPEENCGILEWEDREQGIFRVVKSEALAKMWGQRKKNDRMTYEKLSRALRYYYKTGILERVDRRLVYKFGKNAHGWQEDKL
# In short: as §1
# ETV3 = molecular target: T11, ETV3 (Homo sapiens, UniProt P41162-2 1-143); settings: protein: recombinant; tags: N-terminal GST; dsDNA, one strand shown
# T11 sequence: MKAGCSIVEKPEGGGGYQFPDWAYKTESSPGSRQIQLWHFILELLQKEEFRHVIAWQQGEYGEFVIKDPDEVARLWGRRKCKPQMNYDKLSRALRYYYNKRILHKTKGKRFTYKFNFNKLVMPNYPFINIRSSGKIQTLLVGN
# In short: as §1
# ETV6 = ETV6 (Homo sapiens, UniProt P41212 1-452); settings: protein: recombinant; tags: N-terminal GST; dsDNA, one strand shown
# In short: as §1
# ETV1, sequence (P50549 whole entry): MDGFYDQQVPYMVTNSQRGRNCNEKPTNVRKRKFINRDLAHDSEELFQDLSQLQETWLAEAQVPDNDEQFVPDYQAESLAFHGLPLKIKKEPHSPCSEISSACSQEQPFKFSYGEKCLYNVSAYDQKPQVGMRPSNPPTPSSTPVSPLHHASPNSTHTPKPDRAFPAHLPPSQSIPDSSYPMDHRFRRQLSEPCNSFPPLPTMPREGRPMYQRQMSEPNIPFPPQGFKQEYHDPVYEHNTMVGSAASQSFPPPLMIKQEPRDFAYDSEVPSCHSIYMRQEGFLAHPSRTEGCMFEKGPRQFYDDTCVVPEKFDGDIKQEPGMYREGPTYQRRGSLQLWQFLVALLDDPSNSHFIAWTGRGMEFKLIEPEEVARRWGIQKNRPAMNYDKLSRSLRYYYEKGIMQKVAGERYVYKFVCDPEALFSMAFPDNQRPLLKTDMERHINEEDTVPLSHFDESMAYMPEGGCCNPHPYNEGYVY
# ETV5, sequence (P41161 whole entry): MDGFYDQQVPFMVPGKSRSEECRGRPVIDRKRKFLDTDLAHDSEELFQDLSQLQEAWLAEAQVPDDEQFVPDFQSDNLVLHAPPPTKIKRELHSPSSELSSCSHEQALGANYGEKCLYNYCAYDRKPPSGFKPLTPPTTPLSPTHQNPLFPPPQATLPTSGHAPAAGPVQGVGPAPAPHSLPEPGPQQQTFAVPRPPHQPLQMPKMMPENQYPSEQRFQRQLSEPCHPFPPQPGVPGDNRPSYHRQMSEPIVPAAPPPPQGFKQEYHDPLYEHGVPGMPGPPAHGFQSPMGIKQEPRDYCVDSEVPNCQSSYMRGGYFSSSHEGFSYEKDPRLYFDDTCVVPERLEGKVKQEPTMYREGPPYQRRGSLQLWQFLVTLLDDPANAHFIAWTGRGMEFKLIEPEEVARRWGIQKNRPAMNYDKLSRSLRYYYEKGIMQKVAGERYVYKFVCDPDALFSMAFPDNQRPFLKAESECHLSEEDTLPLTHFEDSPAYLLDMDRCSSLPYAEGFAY
# CRX, sequence (O43186 whole entry): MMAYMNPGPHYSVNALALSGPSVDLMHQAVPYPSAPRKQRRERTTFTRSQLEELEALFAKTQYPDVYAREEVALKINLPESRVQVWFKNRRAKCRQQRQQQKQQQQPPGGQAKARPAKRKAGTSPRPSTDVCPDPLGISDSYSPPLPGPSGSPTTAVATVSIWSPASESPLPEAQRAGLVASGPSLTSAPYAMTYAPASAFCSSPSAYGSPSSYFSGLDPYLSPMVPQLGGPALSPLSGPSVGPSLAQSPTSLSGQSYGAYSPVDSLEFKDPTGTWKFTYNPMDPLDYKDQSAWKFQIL
# ETV6, sequence (P41212 whole entry): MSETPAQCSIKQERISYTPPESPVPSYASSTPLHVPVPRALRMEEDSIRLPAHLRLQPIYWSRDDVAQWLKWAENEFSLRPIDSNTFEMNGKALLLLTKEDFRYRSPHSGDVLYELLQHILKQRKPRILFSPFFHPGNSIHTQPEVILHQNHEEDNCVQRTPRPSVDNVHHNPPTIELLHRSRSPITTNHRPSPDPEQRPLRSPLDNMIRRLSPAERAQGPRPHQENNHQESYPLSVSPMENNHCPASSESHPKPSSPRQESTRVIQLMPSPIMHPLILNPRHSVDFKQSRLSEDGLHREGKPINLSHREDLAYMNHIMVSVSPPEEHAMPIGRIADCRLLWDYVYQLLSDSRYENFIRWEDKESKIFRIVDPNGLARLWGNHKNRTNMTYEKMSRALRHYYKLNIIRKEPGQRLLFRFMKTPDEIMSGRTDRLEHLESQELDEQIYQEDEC
# ELF4, sequence (Q99607 whole entry): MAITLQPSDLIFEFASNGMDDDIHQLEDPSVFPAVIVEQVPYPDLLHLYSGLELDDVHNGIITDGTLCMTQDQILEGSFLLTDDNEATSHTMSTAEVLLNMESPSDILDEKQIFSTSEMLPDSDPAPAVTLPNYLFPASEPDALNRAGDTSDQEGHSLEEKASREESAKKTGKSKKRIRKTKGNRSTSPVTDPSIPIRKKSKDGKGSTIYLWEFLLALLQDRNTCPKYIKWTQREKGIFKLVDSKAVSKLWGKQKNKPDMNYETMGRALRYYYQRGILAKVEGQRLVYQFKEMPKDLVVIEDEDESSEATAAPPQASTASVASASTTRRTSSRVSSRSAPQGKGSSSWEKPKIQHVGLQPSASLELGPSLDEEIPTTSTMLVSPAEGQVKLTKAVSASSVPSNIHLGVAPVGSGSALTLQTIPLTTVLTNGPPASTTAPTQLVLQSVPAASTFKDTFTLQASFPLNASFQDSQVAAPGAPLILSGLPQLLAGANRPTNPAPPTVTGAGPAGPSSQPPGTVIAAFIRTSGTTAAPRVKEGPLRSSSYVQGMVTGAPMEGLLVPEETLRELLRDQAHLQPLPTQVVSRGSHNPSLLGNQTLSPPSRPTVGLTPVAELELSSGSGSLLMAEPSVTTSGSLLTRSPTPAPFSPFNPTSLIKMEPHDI
# HSF1, sequence (Q00613 whole entry): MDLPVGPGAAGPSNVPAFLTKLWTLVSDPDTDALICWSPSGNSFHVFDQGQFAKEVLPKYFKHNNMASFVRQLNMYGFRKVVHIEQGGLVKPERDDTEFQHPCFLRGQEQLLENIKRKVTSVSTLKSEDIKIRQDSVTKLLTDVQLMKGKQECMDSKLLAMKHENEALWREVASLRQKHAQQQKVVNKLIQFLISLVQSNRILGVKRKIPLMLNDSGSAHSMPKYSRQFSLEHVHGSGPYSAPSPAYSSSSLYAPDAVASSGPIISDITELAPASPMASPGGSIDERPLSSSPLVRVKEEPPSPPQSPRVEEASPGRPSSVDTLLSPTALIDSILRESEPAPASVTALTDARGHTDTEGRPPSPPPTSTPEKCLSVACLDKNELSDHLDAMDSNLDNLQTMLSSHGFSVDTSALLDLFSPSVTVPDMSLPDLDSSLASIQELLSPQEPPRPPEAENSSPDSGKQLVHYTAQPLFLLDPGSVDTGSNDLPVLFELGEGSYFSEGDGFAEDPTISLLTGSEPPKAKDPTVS
Sequence,binding signal (FEV),binding signal (ETV5),binding signal (HSF1),binding signal (SPIC),binding signal (ELF4),binding signal (ELK4),binding signal (ETV2),binding signal (ELF3),binding signal (CRX),binding signal (ETV1),binding signal (ERF),binding signal (ETV3L),binding signal (ETS2),binding signal (ETV7),binding signal (ELF5),binding signal (ETV3),binding signal (ETV6)
AATCGC,"1.08 fold enrichment (6-mer frequency, TF over GST control)","1.03 fold enrichment (6-mer frequency, TF over GST control)","1.3 fold enrichment (6-mer frequency, TF over GST control)","1.08 fold enrichment (6-mer frequency, TF over GST control)","1.14 fold enrichment (6-mer frequency, TF over GST control)","1.08 fold enrichment (6-mer frequency, TF over GST control)","1.04 fold enrichment (6-mer frequency, TF over GST control)","1.08 fold enrichment (6-mer frequency, TF over GST control)","1.62 fold enrichment (6-mer frequency, TF over GST control)","1.15 fold enrichment (6-mer frequency, TF over GST control)","1.01 fold enrichment (6-mer frequency, TF over GST control)","1.05 fold enrichment (6-mer frequency, TF over GST control)","1.17 fold enrichment (6-mer frequency, TF over GST control)","1.07 fold enrichment (6-mer frequency, TF over GST control)","1.1 fold enrichment (6-mer frequency, TF over GST control)","1.08 fold enrichment (6-mer frequency, TF over GST control)","1.17 fold enrichment (6-mer frequency, TF over GST control)"
ACCGAA,"1.05 fold enrichment (6-mer frequency, TF over GST control)","1.06 fold enrichment (6-mer frequency, TF over GST control)","1.25 fold enrichment (6-mer frequency, TF over GST control)","1.12 fold enrichment (6-mer frequency, TF over GST control)","1.03 fold enrichment (6-mer frequency, TF over GST control)","1.06 fold enrichment (6-mer frequency, TF over GST control)","1.19 fold enrichment (6-mer frequency, TF over GST control)","1.11 fold enrichment (6-mer frequency, TF over GST control)","1.08 fold enrichment (6-mer frequency, TF over GST control)","1.05 fold enrichment (6-mer frequency, TF over GST control)","1.09 fold enrichment (6-mer frequency, TF over GST control)","1.04 fold enrichment (6-mer frequency, TF over GST control)","1.07 fold enrichment (6-mer frequency, TF over GST control)",–,–,"1.02 fold enrichment (6-mer frequency, TF over GST control)","1 fold enrichment (6-mer frequency, TF over GST control)"
